Experimental findings from ChEMBL document CHEMBL1961873, “Compounds: GSK PKIS; Assays: Nanosyn kinase panel” (2012) are described below.

Assay [1] has as its target Sphingosine kinase 1 (Homo sapiens) (UniProt Q9NYA1). The note with it: at 1 µM.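 Note: mean SPHK1 inhibition value reported from the GSK PKIS kinase panel screen.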
Assay [2] has as its target T1, Sphingosine kinase 2 (Homo sapiens) (UniProt Q9NRA0).
T1 sequence (whole entry): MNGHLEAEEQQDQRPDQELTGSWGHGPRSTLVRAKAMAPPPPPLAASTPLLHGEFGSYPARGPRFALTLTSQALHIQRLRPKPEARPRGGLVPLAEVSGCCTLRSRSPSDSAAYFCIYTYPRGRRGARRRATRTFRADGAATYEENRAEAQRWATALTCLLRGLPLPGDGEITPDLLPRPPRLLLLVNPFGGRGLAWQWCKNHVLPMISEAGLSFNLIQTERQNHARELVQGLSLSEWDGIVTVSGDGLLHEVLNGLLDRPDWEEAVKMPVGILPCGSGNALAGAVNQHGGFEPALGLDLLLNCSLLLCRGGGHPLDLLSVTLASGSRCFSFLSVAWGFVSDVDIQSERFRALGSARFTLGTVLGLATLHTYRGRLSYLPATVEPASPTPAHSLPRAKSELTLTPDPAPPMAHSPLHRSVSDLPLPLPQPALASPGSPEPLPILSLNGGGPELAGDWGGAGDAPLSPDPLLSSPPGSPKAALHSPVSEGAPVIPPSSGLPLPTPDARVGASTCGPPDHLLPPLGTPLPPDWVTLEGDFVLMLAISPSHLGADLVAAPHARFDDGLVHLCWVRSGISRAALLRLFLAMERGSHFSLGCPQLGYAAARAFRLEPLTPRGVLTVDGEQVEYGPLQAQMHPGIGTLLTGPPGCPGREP
To be noted: at 0.1 µM.

In assay [3] the target is T1, Sphingosine kinase 2 (Homo sapiens). The note with it: at 1 µM.
The target of assay [4] is Casein kinase II subunit alpha (Homo sapiens) (UniProt P68400). The note with it: at 0.1 µM.
For assay [5] the target is unchanged. To be noted: at 1 µM.
In assay [6] the target is T2, Inhibitor of nuclear factor kappa-B kinase subunit alpha (Homo sapiens) (UniProt O15111).
T2 sequence (whole entry): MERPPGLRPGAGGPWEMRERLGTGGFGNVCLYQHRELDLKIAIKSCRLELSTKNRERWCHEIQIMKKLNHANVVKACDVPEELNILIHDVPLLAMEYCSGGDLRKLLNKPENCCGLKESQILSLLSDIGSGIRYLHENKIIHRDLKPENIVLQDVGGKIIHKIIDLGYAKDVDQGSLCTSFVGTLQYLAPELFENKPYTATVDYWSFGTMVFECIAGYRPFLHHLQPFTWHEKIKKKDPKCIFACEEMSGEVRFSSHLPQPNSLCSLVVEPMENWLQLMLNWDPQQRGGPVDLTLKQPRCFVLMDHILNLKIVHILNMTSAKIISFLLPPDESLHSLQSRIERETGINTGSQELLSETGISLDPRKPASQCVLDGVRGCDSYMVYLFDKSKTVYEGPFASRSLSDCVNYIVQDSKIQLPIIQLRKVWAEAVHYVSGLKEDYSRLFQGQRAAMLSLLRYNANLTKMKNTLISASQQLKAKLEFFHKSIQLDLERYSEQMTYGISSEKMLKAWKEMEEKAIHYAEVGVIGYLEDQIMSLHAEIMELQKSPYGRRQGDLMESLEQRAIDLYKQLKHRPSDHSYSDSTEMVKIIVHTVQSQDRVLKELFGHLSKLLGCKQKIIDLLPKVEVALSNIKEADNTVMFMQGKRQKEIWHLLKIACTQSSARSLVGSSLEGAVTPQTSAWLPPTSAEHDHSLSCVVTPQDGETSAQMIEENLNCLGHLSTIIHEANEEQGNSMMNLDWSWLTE
To be noted: at 0.1 µM.

Assay [7] addresses T2, Inhibitor of nuclear factor kappa-B kinase subunit alpha (Homo sapiens). To be noted: at 1 µM.
In assay [8] the target is T3, Inhibitor of nuclear factor kappa-B kinase subunit beta (Homo sapiens) (UniProt O14920).
T3 sequence (whole entry): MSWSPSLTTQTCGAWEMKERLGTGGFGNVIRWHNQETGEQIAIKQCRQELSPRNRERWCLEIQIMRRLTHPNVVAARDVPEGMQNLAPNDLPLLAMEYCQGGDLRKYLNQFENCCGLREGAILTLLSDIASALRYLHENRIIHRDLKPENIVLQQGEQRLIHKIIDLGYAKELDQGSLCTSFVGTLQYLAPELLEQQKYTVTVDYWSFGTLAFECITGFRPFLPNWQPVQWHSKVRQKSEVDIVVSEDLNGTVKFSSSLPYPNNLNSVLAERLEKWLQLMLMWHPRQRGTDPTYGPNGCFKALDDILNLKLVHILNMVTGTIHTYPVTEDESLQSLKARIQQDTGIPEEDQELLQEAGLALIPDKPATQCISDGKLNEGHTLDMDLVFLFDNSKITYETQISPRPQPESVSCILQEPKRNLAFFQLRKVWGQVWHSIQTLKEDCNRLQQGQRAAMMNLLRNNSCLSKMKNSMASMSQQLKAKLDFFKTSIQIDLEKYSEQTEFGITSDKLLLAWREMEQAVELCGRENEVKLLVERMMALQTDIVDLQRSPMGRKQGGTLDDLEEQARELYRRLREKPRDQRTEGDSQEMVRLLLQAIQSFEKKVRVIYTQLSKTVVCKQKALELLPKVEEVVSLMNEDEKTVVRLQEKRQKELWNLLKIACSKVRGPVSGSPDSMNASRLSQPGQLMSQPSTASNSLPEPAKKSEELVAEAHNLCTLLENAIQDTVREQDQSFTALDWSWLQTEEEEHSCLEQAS
The note with it: at 0.1 µM.

For assay [9], the target named is T3, Inhibitor of nuclear factor kappa-B kinase subunit beta (Homo sapiens). The note with it: at 1 µM.
For assay [10], the target named is T4, Inhibitor of nuclear factor kappa-B kinase subunit epsilon (Homo sapiens) (UniProt Q14164).
T4 sequence (whole entry): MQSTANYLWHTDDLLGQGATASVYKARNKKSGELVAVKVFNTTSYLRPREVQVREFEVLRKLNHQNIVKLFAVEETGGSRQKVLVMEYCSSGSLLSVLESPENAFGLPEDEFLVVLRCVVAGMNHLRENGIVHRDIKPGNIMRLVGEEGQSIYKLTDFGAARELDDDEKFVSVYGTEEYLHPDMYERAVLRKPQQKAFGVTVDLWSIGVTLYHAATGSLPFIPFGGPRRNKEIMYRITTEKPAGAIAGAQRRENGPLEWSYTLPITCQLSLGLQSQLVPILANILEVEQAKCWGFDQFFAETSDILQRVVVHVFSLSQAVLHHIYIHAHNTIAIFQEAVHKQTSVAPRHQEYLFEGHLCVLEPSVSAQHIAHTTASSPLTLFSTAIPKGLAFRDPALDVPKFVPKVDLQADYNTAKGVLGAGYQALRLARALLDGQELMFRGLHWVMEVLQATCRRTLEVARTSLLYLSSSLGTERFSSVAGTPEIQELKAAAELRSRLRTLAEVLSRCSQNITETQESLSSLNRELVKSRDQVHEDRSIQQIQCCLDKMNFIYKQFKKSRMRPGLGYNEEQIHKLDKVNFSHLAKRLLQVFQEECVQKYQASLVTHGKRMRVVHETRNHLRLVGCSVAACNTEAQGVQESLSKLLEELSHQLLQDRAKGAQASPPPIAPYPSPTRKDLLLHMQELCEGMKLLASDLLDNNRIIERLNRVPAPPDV
The note with it: at 0.1 µM.

Assay [11] deals with T4, Inhibitor of nuclear factor kappa-B kinase subunit epsilon (Homo sapiens). To be noted: at 1 µM.
Assay [12] has as its target T5, Serine/threonine-protein kinase Nek1 (Homo sapiens) (UniProt Q96PY6).
T5 sequence (whole entry): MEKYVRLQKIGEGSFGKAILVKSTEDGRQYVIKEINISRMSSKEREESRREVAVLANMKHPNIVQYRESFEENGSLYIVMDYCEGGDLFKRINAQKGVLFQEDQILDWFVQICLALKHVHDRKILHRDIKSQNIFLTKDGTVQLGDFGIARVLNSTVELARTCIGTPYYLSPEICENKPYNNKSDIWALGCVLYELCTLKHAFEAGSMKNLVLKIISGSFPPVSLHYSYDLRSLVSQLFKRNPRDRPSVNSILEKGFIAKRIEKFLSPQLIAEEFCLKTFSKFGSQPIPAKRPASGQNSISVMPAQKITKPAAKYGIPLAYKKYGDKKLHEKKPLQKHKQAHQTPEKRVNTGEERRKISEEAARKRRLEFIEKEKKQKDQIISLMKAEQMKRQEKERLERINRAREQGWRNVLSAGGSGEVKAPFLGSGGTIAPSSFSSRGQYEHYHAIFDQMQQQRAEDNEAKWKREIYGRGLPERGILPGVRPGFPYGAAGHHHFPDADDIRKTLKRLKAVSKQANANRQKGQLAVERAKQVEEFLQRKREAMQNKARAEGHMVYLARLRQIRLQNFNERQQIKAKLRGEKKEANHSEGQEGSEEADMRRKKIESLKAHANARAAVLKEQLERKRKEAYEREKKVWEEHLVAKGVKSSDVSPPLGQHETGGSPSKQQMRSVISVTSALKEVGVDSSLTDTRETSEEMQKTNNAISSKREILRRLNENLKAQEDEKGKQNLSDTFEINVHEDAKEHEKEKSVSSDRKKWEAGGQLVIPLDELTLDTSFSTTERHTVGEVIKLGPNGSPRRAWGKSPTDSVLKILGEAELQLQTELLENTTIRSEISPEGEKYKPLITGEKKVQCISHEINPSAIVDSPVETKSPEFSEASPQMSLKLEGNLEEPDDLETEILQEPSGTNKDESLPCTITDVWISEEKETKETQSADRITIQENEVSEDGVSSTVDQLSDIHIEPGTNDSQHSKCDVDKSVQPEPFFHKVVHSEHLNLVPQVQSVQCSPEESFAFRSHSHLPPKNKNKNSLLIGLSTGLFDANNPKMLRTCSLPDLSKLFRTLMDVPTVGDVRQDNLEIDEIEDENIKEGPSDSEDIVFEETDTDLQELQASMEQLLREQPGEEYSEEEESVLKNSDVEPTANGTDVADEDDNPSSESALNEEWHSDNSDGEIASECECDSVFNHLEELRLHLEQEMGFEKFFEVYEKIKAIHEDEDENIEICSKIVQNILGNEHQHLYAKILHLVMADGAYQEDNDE
The note with it: at 0.1 µM.

Assay [13] addresses T5, Serine/threonine-protein kinase Nek1 (Homo sapiens). The note with it: at 1 µM.
The target of assay [14] is T6, Serine/threonine-protein kinase Nek2 (Homo sapiens) (UniProt P51955).
T6 sequence (whole entry): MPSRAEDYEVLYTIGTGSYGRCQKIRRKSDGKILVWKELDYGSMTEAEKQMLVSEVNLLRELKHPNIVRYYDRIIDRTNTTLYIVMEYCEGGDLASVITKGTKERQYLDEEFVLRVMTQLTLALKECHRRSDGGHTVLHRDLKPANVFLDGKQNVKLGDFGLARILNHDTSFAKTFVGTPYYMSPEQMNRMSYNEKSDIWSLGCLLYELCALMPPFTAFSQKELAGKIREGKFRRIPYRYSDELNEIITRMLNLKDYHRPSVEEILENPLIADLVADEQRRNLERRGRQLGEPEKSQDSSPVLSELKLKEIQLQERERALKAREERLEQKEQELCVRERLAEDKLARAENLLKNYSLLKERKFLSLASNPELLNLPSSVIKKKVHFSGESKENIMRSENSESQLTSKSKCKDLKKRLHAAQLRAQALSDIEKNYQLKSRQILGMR
To be noted: at 0.1 µM.

Assay [15] deals with T6, Serine/threonine-protein kinase Nek2 (Homo sapiens). To be noted: at 1 µM.
Assay [16] deals with Serine/threonine-protein kinase Nek6 (Homo sapiens) (UniProt Q9HC98). The note with it: at 0.1 µM.
Assay [17] has the same target. The note with it: at 1 µM.
Assay [18] addresses Serine/threonine-protein kinase Nek7 (Homo sapiens) (UniProt Q8TDX7). The note with it: at 0.1 µM.
Assay [19] has the same target. To be noted: at 1 µM.
Assay [20] has as its target T7, Serine/threonine-protein kinase Nek9 (Homo sapiens) (UniProt Q8TD19).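 Note: reported value is the mean percent inhibition of NEK9.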
T7 sequence (whole entry): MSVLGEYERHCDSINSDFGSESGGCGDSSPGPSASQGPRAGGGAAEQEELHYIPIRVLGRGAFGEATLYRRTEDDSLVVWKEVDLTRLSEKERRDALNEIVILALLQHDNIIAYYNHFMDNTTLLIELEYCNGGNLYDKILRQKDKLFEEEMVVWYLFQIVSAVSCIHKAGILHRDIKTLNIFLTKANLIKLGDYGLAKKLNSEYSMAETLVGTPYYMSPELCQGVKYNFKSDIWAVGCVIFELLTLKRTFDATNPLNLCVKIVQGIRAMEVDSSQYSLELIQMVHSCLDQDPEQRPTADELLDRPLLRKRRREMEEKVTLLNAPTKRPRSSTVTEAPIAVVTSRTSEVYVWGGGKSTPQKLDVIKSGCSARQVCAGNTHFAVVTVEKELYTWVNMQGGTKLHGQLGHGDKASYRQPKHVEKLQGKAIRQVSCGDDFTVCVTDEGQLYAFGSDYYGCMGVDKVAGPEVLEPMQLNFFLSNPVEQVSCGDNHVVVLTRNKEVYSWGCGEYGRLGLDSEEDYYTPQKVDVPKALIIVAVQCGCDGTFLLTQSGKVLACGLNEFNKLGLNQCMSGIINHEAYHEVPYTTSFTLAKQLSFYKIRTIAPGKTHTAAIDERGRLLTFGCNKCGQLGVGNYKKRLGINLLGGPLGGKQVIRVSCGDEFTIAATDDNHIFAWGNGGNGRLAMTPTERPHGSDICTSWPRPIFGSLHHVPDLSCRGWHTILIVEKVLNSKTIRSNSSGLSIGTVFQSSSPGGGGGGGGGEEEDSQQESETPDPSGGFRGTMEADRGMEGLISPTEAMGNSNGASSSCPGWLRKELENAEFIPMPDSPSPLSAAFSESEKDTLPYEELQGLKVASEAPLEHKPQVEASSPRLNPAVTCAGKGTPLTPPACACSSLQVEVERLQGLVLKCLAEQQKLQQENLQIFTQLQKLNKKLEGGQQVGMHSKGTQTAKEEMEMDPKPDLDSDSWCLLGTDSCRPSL
The note with it: at 0.1 µM.

One may read the inhibition as the percentage by which the read-out fell short of the control.

Sequence of Serine/threonine-protein kinase Nek6 (Homo sapiens) (Q9HC98 whole entry): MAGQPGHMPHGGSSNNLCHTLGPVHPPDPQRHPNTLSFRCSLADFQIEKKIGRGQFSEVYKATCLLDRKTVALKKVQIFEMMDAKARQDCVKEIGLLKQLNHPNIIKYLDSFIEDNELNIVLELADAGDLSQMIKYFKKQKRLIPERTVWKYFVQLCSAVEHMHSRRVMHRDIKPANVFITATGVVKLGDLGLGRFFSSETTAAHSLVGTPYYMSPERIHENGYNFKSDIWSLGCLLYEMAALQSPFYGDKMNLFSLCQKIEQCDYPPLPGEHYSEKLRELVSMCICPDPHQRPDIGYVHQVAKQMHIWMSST
Sequence of Serine/threonine-protein kinase Nek7 (Homo sapiens) (Q8TDX7 whole entry, looked up): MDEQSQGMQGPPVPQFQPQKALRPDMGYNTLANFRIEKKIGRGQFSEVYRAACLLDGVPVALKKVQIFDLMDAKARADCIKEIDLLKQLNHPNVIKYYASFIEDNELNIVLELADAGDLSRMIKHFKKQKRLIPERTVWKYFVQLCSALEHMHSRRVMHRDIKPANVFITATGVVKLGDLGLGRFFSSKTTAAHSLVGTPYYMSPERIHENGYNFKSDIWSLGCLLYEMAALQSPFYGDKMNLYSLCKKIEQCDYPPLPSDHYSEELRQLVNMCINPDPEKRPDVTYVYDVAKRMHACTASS
Sequence of Casein kinase II subunit alpha (Homo sapiens) (P68400 whole entry, looked up): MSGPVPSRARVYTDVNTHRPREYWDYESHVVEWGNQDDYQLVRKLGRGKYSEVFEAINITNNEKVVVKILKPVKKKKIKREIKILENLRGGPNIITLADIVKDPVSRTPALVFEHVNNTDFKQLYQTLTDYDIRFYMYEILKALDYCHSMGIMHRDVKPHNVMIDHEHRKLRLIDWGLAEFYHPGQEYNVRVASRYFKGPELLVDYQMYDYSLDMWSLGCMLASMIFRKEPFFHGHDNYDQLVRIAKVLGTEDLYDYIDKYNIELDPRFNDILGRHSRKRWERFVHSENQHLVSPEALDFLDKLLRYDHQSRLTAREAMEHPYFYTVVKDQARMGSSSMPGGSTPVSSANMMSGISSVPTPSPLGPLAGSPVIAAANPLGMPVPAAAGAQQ
Sequence of Sphingosine kinase 1 (Homo sapiens) (Q9NYA1 whole entry): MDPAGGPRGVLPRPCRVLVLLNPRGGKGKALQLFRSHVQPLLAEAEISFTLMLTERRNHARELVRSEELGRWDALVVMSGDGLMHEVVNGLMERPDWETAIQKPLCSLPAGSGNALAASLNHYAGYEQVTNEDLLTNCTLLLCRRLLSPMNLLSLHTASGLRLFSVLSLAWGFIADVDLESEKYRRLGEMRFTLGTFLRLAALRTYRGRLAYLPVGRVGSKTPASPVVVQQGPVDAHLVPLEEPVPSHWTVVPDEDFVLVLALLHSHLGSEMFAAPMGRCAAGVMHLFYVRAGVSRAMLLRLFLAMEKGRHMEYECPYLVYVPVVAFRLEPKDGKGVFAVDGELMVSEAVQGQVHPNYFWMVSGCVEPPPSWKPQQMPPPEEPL

In the case of `NC(=O)c1ccc(Oc2nccc(-c3c(-c4ccc(F)cc4)ncn3C3CCNCC3)n2)cc1`, the inhibition in [1] turned out to be 2.16%; in [2], 0.71%; in assay [3] it was 0.08%; in [4], 2.95%; in [5], 2.91%; in assay [6], 5.54%. The inhibition in [7] was 7.33%; in assay [8], 7.24%; in assay [9], 6.83%; in assay [10], 8.54%; in assay [11], 7.38%; in [12], 4.02%. The inhibition in [13] was 5.01%; in assay [14], 6.78%; in [15], 5.63%; in [16], 1.6%; in assay [17], 1.67%; in assay [18], 3.46%. Also, the inhibition in assay [19] amounted to 9.69%; in [20] it was 6.05%.
